Source: the supplement of paper PMC4840960

tested on: E18 rat cortical neuron-glia co-culture; experiment: fiber score / MBP score (myelination specific beyond OL differentiation) (ratio); higher = more myelination-specific MBP alignment; conditions: 1 µM; treatment time: 8 days (DIV5-DIV13)
Method in brief: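 Primary E18 rat cortical co-cultures (papain-dissociated, 20,000 cells/well on poly-d-lysine/laminin 96-well plates) received library compounds at 1 or 5 µM in myelination medium from DIV5 to DIV13. Cells were fixed in 4 % paraformaldehyde and immunostained for MBP and Olig2 with DAPI, and four 10X fields per well in duplicate wells were analysed. The read-out is fiber score (continuous MBP fiber length per Olig2+ nucleus) divided by MBP score (thresholded MBP area × intensity per Olig2+ nucleus).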

Structure (SMILES) | fiber score / MBP score
COc1ccccc1N1CCN(CC(O)COc2cccc3ccccc23)CC1 (stereo unspecified) [Naftopidil] | 0.655
C#C[C@]1(O)CC[C@H]2[C@@H]3[C@H](C)CC4=C(CCC(=O)C4)[C@H]3CC[C@@]21C [Tibolone] | 0.647
CC(=O)/N=c1/sc(S(N)(=O)=O)nn1C [Methazolamide] | 0.875
CCCc1nc2c(C)cc(-c3nc4ccccc4n3C)cc2n1Cc1ccc(-c2ccccc2C(=O)O)cc1 [Telmisartan] | 0.729
CN(Cc1cnc2nc(N)nc(N)c2n1)c1ccc(C(=O)N[C@@H](CCC(=O)O)C(=O)O)cc1 [Methotrexate] | 1.06
COc1ccc([C@@H]2Sc3ccccc3N(CCN(C)C)C(=O)[C@@H]2OC(C)=O)cc1 [Diltiazem] | 0.782
CN1CCC(=C2c3ccccc3CCc3sccc32)CC1 [Pizotyline] | 0.579
COc1cc(OC)c(C(=O)CCCN2CCCC2)c(OC)c1 [Buflomedil] | 0.901
CC(=O)OCC(=O)[C@@]12OC(C)(C)O[C@@H]1C[C@H]1[C@@H]3C[C@H](F)C4=CC(=O)C=C[C@]4(C)[C@@]3(F)[C@@H](O)C[C@@]12C [Fluocinonide] | 0.861
C[C@]12C[C@H](O)[C@H]3[C@@H](CCC4=CC(=O)CC[C@@]43C)[C@@H]1CC[C@@H]2C(=O)CO [Corticosterone] | 0.706
C[C@@H]1C[C@H]2[C@@H]3C[C@H](F)C4=CC(=O)C(Cl)=C[C@]4(C)[C@@]3(F)[C@@H](O)C[C@]2(C)[C@@]1(O)C(=O)CO [Halometasone hydrate] | 0.566
